# Compound activity from PubChem BioAssay.
# RE007 growth inh = less growth of the S. pombe RE007 Vpr strain; S. pombe RE007 Vpr strain, BacTiter-Glo ATP luminescence, 24 h; Potency, µM (doses to about 92.2 µM), without a hit: at the top dose activity change, negative = less growth, usual class: inhibitors; actives 0.21% (n = 360,000); AID 651644; active = well fitted falling curve with a large enough effect; inconclusive = small, poorly fitted or top-dose-only effect; inactive = no such curve, though single readings can be large or run the other way; also: nearly all actives have a fitted effect of over 50% in size
#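 Fission yeast strain RE007, carrying one chromosomally integrated HIV-1 vpr copy, was seeded at OD 0.01 in PMG+AL medium with 23 nL pinned compound. After 24 h at 30 °C and 99% humidity, viability was read by BacTiter-Glo luminescence.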
# Tb PYK inh = inhibitors of Trypanosoma brucei pyruvate kinase; TbPYK enzyme, Kinase-Glo Plus ATP luminescence, 45 min; Q57TT1; actives 0.12% (n = 410,000); AID 624173; Potency, µM (top dose mostly 76.8 µM), inactives show top-dose activity, negative = inhibition, usual class: inhibitors; also: nearly all actives have a fitted effect of over 50% in size
#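 Activity of T. brucei pyruvate kinase was followed by Kinase-Glo Plus luminescence after the enzyme reacted 45 min at room temperature with 130 uM ADP (final) and substrate. Test compounds were added before ADP at multiple concentrations.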
# Sm TGR inh = blocks Schistosoma mansoni thioredoxin glutathione reductase; Q962Y6; purified TGR, DTNB reduction, TNB absorbance 405 nm; Potency, µM (highest dose often 114 µM), for inactives: at the top dose activity change, negative = inhibition, usual class: inhibitors; actives 3% (n = 360,000); AID 485364; also: nearly all actives have a fitted effect of over 60% in size
#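 TGR 20 nM + NADPH 100 uM (dispensed conc.), cpd preinc 15 min RT; start with NADPH (500 uM addition) then DTNB (15 mM addition). Kinetic TNB absorbance, 405 nm filter. Four-parameter Hill fit across titration.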
# LmPK inh = blocks Leishmania mexicana pyruvate kinase activity | purified LmPK, Kinase-Glo ATP luminescence, 1 h | Potency, µM (series often up to 57.5 µM), without a hit: at the top dose activity change, negative = inhibition, actives largely listed as inhibitors | actives 0.37% (n = 290,000)
# Target sequence (Q27686 whole entry, looked up): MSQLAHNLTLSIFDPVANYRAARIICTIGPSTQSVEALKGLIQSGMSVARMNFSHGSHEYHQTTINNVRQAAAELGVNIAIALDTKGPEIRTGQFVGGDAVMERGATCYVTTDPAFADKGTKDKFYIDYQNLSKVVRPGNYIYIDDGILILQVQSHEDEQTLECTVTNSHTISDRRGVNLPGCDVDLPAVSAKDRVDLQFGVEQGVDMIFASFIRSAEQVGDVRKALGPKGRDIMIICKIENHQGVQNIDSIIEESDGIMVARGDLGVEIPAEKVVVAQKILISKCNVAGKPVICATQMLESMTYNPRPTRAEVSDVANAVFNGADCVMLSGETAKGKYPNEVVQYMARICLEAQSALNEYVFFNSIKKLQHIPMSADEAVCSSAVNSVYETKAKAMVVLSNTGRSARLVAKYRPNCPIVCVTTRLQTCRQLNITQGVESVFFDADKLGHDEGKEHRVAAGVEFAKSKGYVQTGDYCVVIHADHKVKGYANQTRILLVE
#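 ATP generated from ADP (0.1 mM) and PEP (0.5 mM) by 0.1 nM LmPK over 1 h at room temperature (pH 7.2 imidazole buffer) was detected by coupled luciferase luminescence. Values were normalized to uninhibited and no-enzyme wells.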
# Active calls of the source: *; u = inconclusive; x = no result given; [ ] = dose if it differs, or a comment. This is a sample that favours compounds with a hit; in the whole collection about 3% have one here. Unless noted, calls follow the shape of the dose curve; as a rule, active = well fitted curve in the direction sought with a large enough effect; inconclusive = small, poorly fitted or top-dose-only effect, or another doubt; inactive = no such curve, though single readings can be large; an effect the other way counts as inactive or inconclusive. % is scaled to controls: 0 for no effect and ±100 for the full control effect; potency is read from the fitted curve at half-maximal effect.
SMILES,RE007 growth inh,Tb PYK inh,Sm TGR inh,LmPK inh
Cc1ccc(C)c(S(=O)(=O)Nc2cc(SCC(=O)O)c(O)c3ccccc23)c1,-30.0%,15.8µM*,3.55µM*,14.1µM*
CCOc1ccc(NC(=O)CN2CCN(CC(=O)c3ccc(OCC)cc3)CC2)cc1,-17.8%,-7.8%,22.4µM*,2.5%
NC(=O)CN1CCN(S(=O)(=O)c2ccc(Cl)cc2)CC1,13.1%,2.7%,x,4.5%
O=C(O)c1ccc2cc(-c3ccc(O)c(C45CC6CC(CC(C6)C4)C5)c3)ccc2c1,x,-3.6%,x,x
CC1CCN(S(=O)(=O)c2ccc3c(c2)N(CC(=O)NC(C)C)C(=O)CO3)CC1,x,1.3%,18.3%,x
CS(=O)(=O)c1nc(-c2ccccc2)cc(C(F)(F)F)n1,-6.8%,-0.2%,10µM*,-0.3%
S=c1[nH]nc(Cn2c(-c3ccccn3)nc3ccccc32)n1-c1ccc2c(c1)OCCO2,-7.9%,15.8µM*,-2.0%,u
CCCCc1cc2c(cn1)=C(OC(=O)c1cccs1)C(C)(OC(=O)CC)C(=O)C=2 (configuration not stated),x,x,x,2.9%[11.5 µM]
CN1C(=O)C(=Cc2ccccc2Oc2ccc(Cl)c(F)c2)C(=O)N(C)C1=O,-10.9%,u,31.6µM*,-5.6%
Cc1ccc(-n2c(CSc3nc(C)cc(C)n3)n[nH]c2=S)cc1,-0.1%,7.08µM*,-1.2%,u
CCOc1ccc(S(=O)(=O)N2CCN(S(=O)(=O)c3ccc(C(C)=O)cc3)CC2)cc1,3.0%,-10.6%,-19.2%,-4.2%
COC(=O)[C@@]12C[C@@H](CC(=O)NCc3cccs3)C(=O)N(Cc3ccco3)C1=CCC(C)(C)C2,4.0%,x,x,x
Cc1ccc(NS(=O)(=O)c2cc(NC(=O)C(C)Oc3ccccc3)ccc2C)c(C)c1 (configuration not stated),1.0%,-16.2%,-11.4%,2.0%
CS(=O)(=O)c1ccc(C(=O)OCC(=O)NC(=O)C2CCCCC2)cc1[N+](=O)[O-],-9.4%,-9.2%,7.08µM*,-0.4%
Cc1nnc(SCc2c(Cl)cccc2Cl)n(N)c1=O,8.1%,-2.5%,3.9%,6.3%
COc1ccc(NC(=O)c2c(NCc3cccs3)sc3c2CCCCC3)c(OC)c1,x,u,5.62µM*,x
Cc1ccc(C(=O)NC(N2CCCC2)C(Cl)(Cl)Cl)cc1 (configuration not stated),-0.7%,4.6%,35.5µM*,1.6%
O=S(=O)(NCc1nc2cccnc2n1Cc1ccccc1)c1ccc2c(c1)CCCC2,x,-4.4%,1.5%,x
Cc1ccc(NC(=O)Cn2c(=O)n(Cc3nc(C)no3)c(=O)c3cc4c(cc32)OCO4)cc1,x,3.1%,7.9%,x
N/C(=N\OC(=O)c1cc([N+](=O)[O-])ccc1Cl)c1ccccn1,28.0%,1.9%,u,-4.0%
c1ccc2c(c1)ncc1cccn12,13.1%,-4.1%,10.4%[11.4 µM],4.0%
O=C(CSc1nnc(-c2cccs2)n1CC1CCCO1)N1CCCC1 (configuration not stated),5.9%,2.5%,x,-0.7%
O=C1NCCN(Cc2ccc(Cl)c(F)c2)C1CC(=O)N1CCc2ccccc2C1 (configuration not stated),-18.5%,-0.4%,20µM*,7.0%
O=C1C(Cl)=C(N2CCOCC2)C(=O)N1c1ccccc1F,-1.4%,10.2%,39.8µM*,2.8%
CCOc1ccc(S(=O)(=O)Nc2cc(SCC(=O)O)c(O)c3ccccc23)cc1,-28.8%,u,7.08µM*,20µM*
SMILES,RE007 growth inh,Tb PYK inh,Sm TGR inh,LmPK inh
COC(=O)C(C(=O)OC)c1ccccc1NC(=O)OCc1ccccc1,3.3%,x,x,x
COc1ccc(NC(=O)c2noc3c2CSc2ccccc2-3)cc1Cl,x,4.6%,7.5%,x
Cc1cc(=O)n(Cc2c(F)cccc2Cl)c2c1c(C)nn2-c1cccc(F)c1,x,-9.9%,3.1%,x
Cc1cccc(Cn2cccc2CNS(=O)(=O)c2ccccc2F)c1,x,6.4%,u,x
CCOc1ccc(-c2nnc(SCC(=O)Nc3cccc(C#N)c3)o2)cc1,x,1.0%,10µM*,x
Cc1cc(NC(=O)CCS(=O)(=O)c2nc(-c3ccccc3)cc(C(F)(F)F)n2)no1,0.9%,-1.8%,31.6µM*,2.0%
CCCCc1cc2c(cn1)=C(OC(=O)C1CCCC1)C(C)(OC(=O)CC)C(=O)C=2 (configuration not stated),x,x,x,0.8%[11.5 µM]
CCCCC1=CC2=CC(=O)C(C)(OC(=O)c3cccs3)C(=O)C2=CO1 (configuration not stated),-15.1%,-19.4%,x,x
Cn1cnc(C(=O)N2CCN(c3ccccc3)CC2)c1C(=O)N1CCN(c2ccccc2)CC1,21.6%,-10.4%,20µM*,x
Cc1ccoc1C(=O)NCCCNC(=O)c1occc1C,0.5%,-1.5%,44.7µM*,-3.1%
COC(=O)c1ccc(NC(=O)C2C3C=CC(O3)C2C(=O)O)cc1 (configuration not stated),u,-2.7%,u,-0.6%
CCOC(=O)c1cc2c(=O)n3ccccc3nc2n(C(C)C)c1=NC(=O)c1ccco1,-4.3%,3.0%,-11.6%,1.3%
CCOc1ccc(NC(=O)C2CCC(CNS(=O)(=O)c3ccc4c(c3)CCCC(=O)N4)CC2)cc1 (configuration not stated),x,-3.2%,-1.3%,x
COc1ccccc1OCC(=O)Nc1ccncc1,-20.0%,2.2%,-1.5%,0.1%
CC1(OC(=O)CCc2ccccc2)C(=O)C=C2C=C(c3ccc(C#N)cc3)N(Cc3ccco3)C=C2C1=O (configuration not stated),-5.8%,0.8%,35.5µM*,-3.2%[11.5 µM]
Cc1ccc(-n2c(Cl)c(Cl)nc(Cl)c2=O)cc1,10µM*,3.6%,0.794µM*,-2.1%
CC(=O)c1c2c3c(cccc3n(C)c1=O)C(=O)c1ccccc1-2,-1.8%,-3.0%,8.91µM*,3.3%
CC(=O)c1cccc(NC(=O)CCS(=O)(=O)c2ccc(Br)s2)c1,25.4%,0.0%,39.8µM*,-0.2%
Cc1ccc(S(=O)(=O)NNC(=S)NCC2CCCO2)cc1 (configuration not stated),6.1%,-0.1%,12.6µM*,0.9%
COc1ccc(C(=O)CCN2CCN(c3ccccc3F)CC2)cc1,11.2µM*,-3.8%,0.794µM*,-0.5%
Cc1cc(C)nc(Sc2ccc(C=O)cc2[N+](=O)[O-])n1,-2.9%,-5.5%,x,0.2%
N#Cc1cc(Sc2ccccn2)c([N+](=O)[O-])cc1C#N,111.2%,6.0%,35.5µM*,5.3%
